Data taken from publication PMC4552634, “A New Set of Chemical Starting Points with Plasmodium falciparum Transmission-Blocking Potential for Antimalarial Drug Discovery” (PLoS ONE, 2015).
Like-named read-outs stand apart in the source and are kept apart here. Screen size: about 13,000 compounds; about 3,200 (25%) showed an effect of 50% or more. The list shows a part of the results.

System: P. falciparum stage V gametocytes
Set-up: BacTiter-Glo ATP luminescence viability of purified stage V gametocytes in 384-well plates, per cent inhibition versus DMSO
Details: 48 h, 5 µM, inhibitor

| Structure (SMILES) | % Inhibition [%] | % Inhibition (% Inhibition) [%] |
| --- | --- | --- |
| COc1ccccc1C1CN(CCNC(=O)c2ncc(C)[nH]2)Cc2ccccc2O1 (stereo not drawn) [TCMDC-124657] | -1.409 |  |
| CC(C)Sc1nc2c(c(=O)n1CCc1ccccc1)C1(CCCCC1)Cc1ccccc1-2 [TCMDC-123894] | -24.8 |  |
| CN(C)CCCc1cc2c(cc1Cl)CCN2C(=O)Nc1ccc(-c2ccncc2)c2ccccc12 [TCMDC-139215] | -22.47 |  |
| CCCCC1(NC(=O)[C@@H](Nc2ccc(C#N)c3ccccc23)C2CCCCC2)CCCCC1 [TCMDC-136636] | -65.73 |  |
| CS(=O)(=O)Nc1cccc(-c2cnc3[nH]cc(-c4ccc(C(=O)O)c(F)c4)c3c2)c1 [TCMDC-136221] | 80.96 |  |
| CCCCCCOc1ccc(N2C(N)=NC(N)=NC2(C)C)cc1 [TCMDC-137369] | 25.73 |  |
| CN=C(N)c1ccc(NC(=O)C=Cc2ccc(C(=O)Nc3ccc(C(N)=NC)cc3)cc2)cc1 [TCMDC-137193] | 77.71 |  |
| CCCCNC(=O)[C@@H](NC(=O)c1ccc(O)c(-c2ccc(Cl)c(Cl)c2)c1)C(C)C [TCMDC-140839] | 36.3 |  |
| CN1CCN(Cc2cccc(-c3ccc4c(Nc5ccc(Oc6cccnc6)cc5)ccnc4c3)c2)CC1 [TCMDC-138489] | 97.22 |  |
| O=C(Nc1ccncc1)c1cc(C(=O)Nc2ccncc2)cc([N+](=O)[O-])c1 [TCMDC-125671] | 89.24 |  |
| CCc1ccc(NC(=O)c2ccc(CN3CCCN(Cc4cccc(O)c4)CC3)cc2)cc1 [TCMDC-136439] | -0.6993 |  |
| CC(C)(CNCc1cccc(Oc2ccccc2)c1)c1nc(-c2ccc(Cl)c(O)c2)c(-c2ccnc(N)n2)[nH]1 [TCMDC-141167] | 23.98 |  |
| COc1ccc(Cc2nc3c(n2C(C)=O)SC(c2ccc(Cl)c(Cl)c2)=NN3C(C)=O)cc1 [TCMDC-125189] | 18.21 |  |
| CCN(CC)/C(=N/C(=N)Nc1ccc(Cl)c(Cl)c1)NCCCCCCN/C(=N\C(=N)Nc1ccc(Cl)c(Cl)c1)N(CC)CC [TCMDC-131808] | 116.2 |  |
| CN1CCCN(Cc2cccc(-c3cccc(NC(=O)c4cccc(C#N)c4)c3)c2)CC1 [TCMDC-132661] | 20.56 |  |
| CCN(CC)CCN(Cc1ccc(-c2ccc(C(F)(F)F)cc2)cc1)C(=O)Cn1c(CCc2cccc(F)c2F)nc(=O)c2ccc(C(F)(F)F)cc21 [TCMDC-141071] | 34.24 |  |
| COc1ccc(CC2(c3ccc(F)cc3)N=C(N)N(CCCc3ccc(F)c(F)c3)C2=O)cc1 (stereo not drawn) [TCMDC-136542] | -2.474 |  |
| CC(C)(C)NS(=O)(=O)c1cc(C(=O)N2CCC(CCN3CCC(C(=O)c4ccc(F)cc4)CC3)(c3cccc(F)c3)CC2)c(Cl)cc1F [TCMDC-135885] | 79.72 |  |
| CC1(C)CCCN(C(=O)Cc2ccc3c(c2)CCCC3)C1CN1CC=CC1 (stereo not drawn) [TCMDC-131637] | 3.216 |  |
| O=C(NCCc1ccccc1F)c1ccc(N2CCN(c3ccncc3)CC2)cn1 [TCMDC-135154] | -6.834 |  |
| COc1ccc2nccc(NC(=O)C3CCC(NCc4ccc5c(c4)NC(=O)CS5)CC3)c2c1 (stereo not drawn) [TCMDC-141228] | 28.37 |  |
| Cc1nc2nc(N)nc(N)c2c(C)c1Cc1cccc(C(F)(F)F)c1 [TCMDC-137658] | -3.325 |  |

| Structure (SMILES) | % Inhibition [%] | % Inhibition (% Inhibition) [%] |
| --- | --- | --- |
| O=c1cc(NCCCNCc2ccc(Cl)c(Cl)c2)[nH]c2ccc(Oc3ccccc3)cc12 [TCMDC-139409] | 3.988 |  |
| C[C@@H](Oc1cc(-n2cnc3ccc(OCC4CCN(S(C)(=O)=O)CC4)cc32)sc1C(N)=O)c1ccccc1C(F)(F)F [TCMDC-135685] | 34.9 |  |
| Cn1nc(-c2ccc(S(=O)(=O)N3CCC(CCN4CCC(c5c[nH]c6ccccc56)CC4)CC3)s2)cc1C(F)(F)F [TCMDC-140168] | 106.2 |  |
| Cc1cn(CC(=O)Nc2cccc(-c3cccc(-c4nc5ccc(C(F)(F)F)cc5[nH]4)c3)c2)c(=O)[nH]c1=O [TCMDC-137036] | 18.51 |  |
| O=C(O)C[C@H](NC(=O)CCCNC(=O)c1cccc(-c2ccc(Cl)c(Cl)c2)c1)C(=O)O [TCMDC-139508] | 11.45 |  |
| CCCCCOc1ccc(C(=NC)N(CCCCC)CCCCC)c2ccccc12 [TCMDC-137703] | 109.8 |  |
| CCOC(=O)c1[nH]c(-c2cc(Cl)nc(Cl)c2)nc1NC(=S)NCc1ccc(NS(C)(=O)=O)cc1 [TCMDC-138899] | -31.28 |  |
| CC(=O)N1N=C(c2ccccc2)Sc2c1nc(-c1ccc(Cl)cc1)n2C(C)=O [TCMDC-125193] | 43.76 |  |
| CCCSc1nc2c(c(=O)n1Cc1ccco1)C1(CCCCC1)Cc1ccccc1-2 [TCMDC-123897] | -0.1623 |  |
| O=C(O)C(F)(F)F.O=C1CCCN1CCCNCc1ccc(-c2ccc(-c3nc4cc(C(F)(F)F)ccc4[nH]3)s2)cc1 [TCMDC-132764] | -35.61 |  |
| O=S(=O)(NC1CCN(c2ccnc3cc(Cl)ccc23)C1)c1cccc(F)c1 (stereo not drawn) [TCMDC-133657] | -15.22 |  |
| COC(=O)/C=C/c1ccc(CC(C)NCC(O)c2cccc(C(F)(F)F)c2)cc1 (stereo not drawn) [TCMDC-131503] |  | -2.875 |
| COCCOCCOCCn1ccc2c3c(N)nc(N)nc3ccc21 [TCMDC-137974] | 22.53 |  |
| Cc1cc(C)c2c(c1)C(=NO)CCN2 [TCMDC-140382] | -79.12 |  |
| COc1ccc(CCNCCCCCCNCCCc2ccc(Cl)cc2)cc1OC [TCMDC-131280] | 105.1 |  |
| N#Cc1ccc(N(CCOc2ccc(Cl)c(F)c2)Cc2ccccc2C(F)(F)F)cc1C(F)(F)F [TCMDC-132797] | -6.991 |  |
| CCOc1ccc(OCC(=O)Nc2nc(-c3ccc(OC)cc3)c(C)s2)cc1 [TCMDC-124322] | 37.56 |  |
| O=c1cc(NCCCNC2CCCc3c2ccc2ccccc32)[nH]c2ccccc12 (stereo not drawn) [TCMDC-139366] | 0.6782 |  |
| CNCc1ccc2nc(-c3coc(Cc4cc(Cl)ccc4OCC(C)C)n3)[nH]c2c1 [TCMDC-136808] | 13.07 |  |
| c1ccc(C2=NN=C(c3ccccn3)C3C4CC(C23)C2C3CC(c5ccccc53)C42)nc1 (stereo not drawn) [TCMDC-138248] | -12.71 |  |
| O=C1COc2ccccc2N1CCN1CCC(NCc2ccc(-c3cccs3)cc2)CC1 [TCMDC-135135] | -33.37 |  |
| CCCCN(CCCC)CCCCCCNc1c2ccccc2nc2ccccc12 [TCMDC-137519] | 114.2 |  |

| Structure (SMILES) | % Inhibition [%] | % Inhibition (% Inhibition) [%] |
| --- | --- | --- |
| CCC(C)(C)c1ccc(N2C(N)=NC(N)=NC2(C)C)cc1 [TCMDC-137919] | 8.342 |  |
| NC(=NCCc1ccc(Cl)cc1)c1ccc(Cl)c(Cl)c1 [TCMDC-137459] | -9.34 |  |
| CC(C)(CNCc1ccc(Cl)c(Cl)c1)c1nc(-c2ccc(Cl)c(O)c2)c(-c2ccncc2)[nH]1 [TCMDC-140688] | 78.8 |  |
| O=S(=O)(Nc1ccc(CCN2CCC(N3CCCCC3)CC2)cc1)c1cccc2cccnc12 [TCMDC-134081] | 43.01 |  |
| CCCCCN1CCC(NC(=O)c2ccc(C(=O)Nc3ccc(C(C)C)cc3)cc2)C1 (stereo not drawn) [TCMDC-136744] | -20.17 |  |
| COc1ccc(-c2csc3nc(C)nc(Cl)c23)cc1OC [TCMDC-125523] | -37.7 |  |
| O=c1[nH]c(=O)n2c(nc3ccccc32)[nH]1 [TCMDC-131695] | 19.78 |  |
| CN1CCC(Oc2cc(CN3CC[C@H](NC(=O)c4ccc(Cl)c(Cl)c4)C3)ccc2I)C1 (stereo partly drawn) [TCMDC-140266] | 15.84 |  |
| O=C(/C=C/c1ccc(Cl)c(Cl)c1)NCCCCCN1CC[C@H](NC(=O)c2sc3ccccc3c2Cl)C1 [TCMDC-139562] | 48.14 |  |
| CCNc1cc(C(=O)N[C@@H](Cc2ccccc2)[C@H](O)CNCc2cc(C#N)ccc2OC)cc(N2CCCC2=O)c1 [TCMDC-141684] | 32.6 |  |
| O=C(Nc1ccc(Cl)c(Cl)c1)N1CCC(NCc2cccc([N+](=O)[O-])c2)CC1 [TCMDC-141277] | 22.25 |  |
| N=C(N)CCN(Cc1ccccc1)c1ccc(Cl)cc1 [TCMDC-131835] | 9.979 |  |
| CCN(CC)CCN(Cc1ccc(-c2ccc(C(F)(F)F)cc2)cc1)C(=O)c1c[nH]c2ccc(Br)cc12 [TCMDC-141557] | 106.7 |  |
| Clc1ccc2c(NCc3ccccc3)ccnc2c1 [TCMDC-125506] | -30.27 |  |
| O=C(/C=C/c1ccc(Cl)c(Cl)c1)NCCCCCN1CCC(NC(=S)Nc2cccc(Cl)c2)CC1 [TCMDC-135899] | -1.091 |  |
| Cc1ccc(NC(=O)Nc2ccc(Br)cc2)cc1OCCN(C)C [TCMDC-140087] | -42.58 |  |
| COc1ccc(CNC(=O)C2Cc3ccccc3CN2Cc2ccc3ccccc3c2)cc1 (stereo not drawn) [TCMDC-141565] | -15.29 |  |
| CN1CCCN(Cc2cccc(-c3ccc(NC(=O)c4cccc(C#N)c4)cc3)c2)CC1 [TCMDC-132673] | 15.02 |  |
| OC(CN1c2ccccc2Sc2ccccc21)CN(C1CCCCC1)C1CCCCC1 (stereo not drawn) [TCMDC-125553] | 51.78 |  |
| CCCCNC(=O)[C@H](CC1CCCCC1)NC(=O)c1ccc(O)c(-c2ccc(Cl)c(Cl)c2)c1 [TCMDC-140841] | 30.41 |  |
| CN1CCCC(CN2CCN(Cc3cccc(-c4ccc(-c5nc6ccc(C(F)(F)F)cc6[nH]5)cc4)c3)CC2)C1 (stereo not drawn) [TCMDC-133882] | 68.4 |  |
| COc1cc2c(cc1OCCN1CCC(N)CC1)N(C(=O)/C=C/c1ccccc1Cl)CC2 [TCMDC-140969] | 75.81 |  |
